In PubChem BioAssay (Tox21):
Records with an inconclusive call do not appear. A number with no mark means an inactive call. Unless noted, calls come from the whole dose curve; as a rule, active = well fitted curve in the direction sought with a large enough effect in the repeat runs; inconclusive = weak or mixed curves; inactive = no such curve, though single readings can be large; an effect the other way counts as inactive or inconclusive.

tested on: not listed separately; experiment: qHTS assay to identify small molecule antagonists of the peroxisome proliferator-activated receptor delta (PPARd) signaling pathway - cell viability counter screen (AID 743213); settings: PPARd-bla HEK293H viability, CellTiter-Glo luminescence, 17 h; series mostly up to 62 µM; viability change, negative = cytotoxic: at the top concentration; note: nearly all actives have a fitted effect of over 50% in size
Outline: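 HEK293H cells with the PPARd UAS-bla reporter, co-treated 17 h at 37 C with compounds and L165041 (300 nM final), were lysed with CellTiter-Glo. Luminescence indicated viable cell content.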
% is set by controls: 0 for no effect and ±100 for the full control effect.

| SMILES | viability change, negative = cytotoxic |
| --- | --- |
| CN(CC1(C)CCCO1)S(=O)(=O)c1ccc(Cl)c(S(N)(=O)=O)c1 (centres undefined) | 9.14% |
| CN1C(=O)CC(c2ccccc2)C1=O (centres undefined) | -2.62% |
| Cc1c(C(=O)NCCO)[n+](=O)c2ccccc2n1[O-] | 4.45% |
| CCCCC1CCC(=O)O1 (centres undefined) | 12.2% |
| NC/C=C/C(=O)O | 19.7% |
| CCCCCCCCCC#N | -28.1% |
| CCCCc1ccc2nc(NC(=O)OC)[nH]c2c1 | -18.3% |
| CCCCCOc1ccc(C2SC(=O)NC2=O)cc1OCC (centres undefined) | -1.76% |
| CC/C=C\CCOC(=O)C(C)C | 21.7% |
| CN(CCCN1c2ccccc2CCc2ccccc21)CC(=O)c1ccc(Cl)cc1 | -19% |
| CCOC(=O)NCCC[Si](OCC)(OCC)OCC | 7.79% |
| Cc1ccc([N+](=O)[O-])c(N)c1 | -6.44% |
| N#Cc1ccc(C(c2ccc(C#N)cc2)n2cncn2)cc1 | 8.18% |
| O=C1CCC(C2CCCCC2)CC1 | 6.95% |
| CCCCCCCCOC(=O)CCCCCCCCC(=O)OCCCCCCCC | 0.66% |
| CC1=C(O)C(=O)OC1C (centres undefined) | 9.87% |
| O=C1CCCc2ccccc21 | -1.37% [at 80.4 µM] |
| CCCc1c2oc(C(=O)O)cc(=O)c2cc2c(=O)cc(C(=O)O)n(CC)c12 | 0.502% |
| CC(C)Nc1nc(N)nc(Cl)n1 | 7.12% |
| CCCS(=O)c1ccc2nc(NC(=O)OC)[nH]c2c1 (centres undefined) | -0.849% |

molecular target: Peroxisome proliferator-activated receptor delta (Homo sapiens) (UniProt Q03181); experiment: qHTS assay to identify small molecule antagonists of the peroxisome proliferator-activated receptor delta (PPARd) signaling pathway (AID 743215; active = well fitted inhibition curve with a large enough effect in the signal ratio in the repeat runs, not every such curve was filed as active; the % refers to the signal ratio;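 note: cells stimulated with agonist L165041 at 300 nM final during compound exposure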); settings: HEK293H PPARd-UAS-bla, beta-lactamase FRET ratio, antagonist, 17 h; series mostly up to 62 µM; ratio activity, negative = inhibition: at the top concentration
Sequence (Q03181 whole entry, looked up): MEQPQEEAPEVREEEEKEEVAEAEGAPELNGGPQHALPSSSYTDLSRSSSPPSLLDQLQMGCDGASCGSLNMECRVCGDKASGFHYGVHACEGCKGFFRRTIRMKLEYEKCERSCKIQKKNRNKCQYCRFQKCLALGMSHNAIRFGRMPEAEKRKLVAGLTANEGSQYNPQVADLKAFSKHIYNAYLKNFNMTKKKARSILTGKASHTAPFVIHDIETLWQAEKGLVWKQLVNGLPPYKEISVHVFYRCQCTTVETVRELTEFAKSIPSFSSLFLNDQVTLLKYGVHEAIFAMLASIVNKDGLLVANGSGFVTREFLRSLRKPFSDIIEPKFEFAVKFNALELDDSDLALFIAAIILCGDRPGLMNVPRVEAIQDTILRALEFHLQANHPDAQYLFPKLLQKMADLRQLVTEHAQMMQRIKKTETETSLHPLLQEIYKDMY
Outline: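 PPARd-bla HEK293H cells (UAS-bla reporter) preincubated 5 h, then given compound plus 300 nM final L165041 agonist for 17 h at 37 C. Beta-lactamase activity read by LiveBLAzer B/G FRET substrate fluorescence after 2 h at room temperature.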

| SMILES | ratio activity, negative = inhibition |
| --- | --- |
| CN(CC1(C)CCCO1)S(=O)(=O)c1ccc(Cl)c(S(N)(=O)=O)c1 (centres undefined) | 3.62% |
| Cc1c(C(=O)NCCO)[n+](=O)c2ccccc2n1[O-] | 0.242% |
| O=S(=O)(O)C(F)(F)F | 9.6% |
| NC/C=C/C(=O)O | 4.46% |
| CCCCCCCCCC#N | -12.4% |
| CC(C)CC(=O)OCc1ccccc1 | 11.2% |
| CN(CCCN1c2ccccc2CCc2ccccc21)CC(=O)c1ccc(Cl)cc1 | 10.5% |
| CCCCNc1ccc(C(=O)OCCN(CC)CC)cc1 | -4.07% |
| CCOC(=O)NCCC[Si](OCC)(OCC)OCC | -12.2% |
| Cc1ccc([N+](=O)[O-])c(N)c1 | -0.49% |
| N#Cc1ccc(C(c2ccc(C#N)cc2)n2cncn2)cc1 | 3.43% |
| O=C1CCC(C2CCCCC2)CC1 | -5.42% |
| NC(=O)NS(=O)(=O)c1ccc(Cl)cc1 | -11.2% |
| CCCCCCCCOC(=O)CCCCCCCCC(=O)OCCCCCCCC | 9.06% |
| OCC(CBr)(CBr)CBr | 5.35% |
| CC1=C(O)C(=O)OC1C (centres undefined) | 14.9% |
| O=C1CCCc2ccccc21 | 3.24% [at 80.4 µM] |
| CCCc1c2oc(C(=O)O)cc(=O)c2cc2c(=O)cc(C(=O)O)n(CC)c12 | 2.22% |
| CN1CCN(c2c(F)cc3c(=O)c(C(=O)O)cn(CCF)c3c2F)CC1 | 0.844% |
| CC(C)Nc1nc(N)nc(Cl)n1 | 0.116% |
| COc1cc(Cl)ccc1Cl | 9.6% [at 80.4 µM] |
| O=C1N(c2ccccc2)c2ccccc2C1(Cc1ccncc1)Cc1ccncc1 | 6.78% |

molecular target: Bile acid receptor (Homo sapiens) (UniProt Q96RI1); experiment: qHTS assay to identify small molecule antagonists of the farnesoid-X-receptor (FXR) signaling pathway (AID 743217; active = well fitted inhibition curve with a large enough effect in the signal ratio in the repeat runs, not every such curve was filed as active; the % refers to the signal ratio); settings: HEK293T FXR-UAS-bla, beta-lactamase ratio, CDCA-stimulated, 16 h; series mostly up to 62.6 µM; activity change, negative = inhibition: at the top concentration
Sequence (Q96RI1 whole entry, looked up): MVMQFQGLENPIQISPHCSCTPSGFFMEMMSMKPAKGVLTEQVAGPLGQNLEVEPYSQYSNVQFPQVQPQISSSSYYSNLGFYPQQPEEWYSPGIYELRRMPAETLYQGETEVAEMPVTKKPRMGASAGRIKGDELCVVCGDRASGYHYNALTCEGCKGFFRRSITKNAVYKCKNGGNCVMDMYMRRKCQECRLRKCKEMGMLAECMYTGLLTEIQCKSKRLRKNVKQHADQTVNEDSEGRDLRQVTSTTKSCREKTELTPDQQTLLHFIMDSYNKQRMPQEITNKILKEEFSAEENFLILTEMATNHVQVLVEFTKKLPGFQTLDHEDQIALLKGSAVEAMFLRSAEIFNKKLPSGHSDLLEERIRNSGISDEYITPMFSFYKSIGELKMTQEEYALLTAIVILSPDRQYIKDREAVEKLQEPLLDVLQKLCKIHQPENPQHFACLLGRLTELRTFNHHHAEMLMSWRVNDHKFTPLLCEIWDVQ
Outline: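 FXR-UAS-bla HEK 293T cells (beta-lactamase reporter) given compound plus chenodeoxycholic acid (50 uM final), 16 h at 37C. LiveBLAzer B/G FRET substrate added for 2 h at room temperature; fluorescence read.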

| SMILES | activity change, negative = inhibition |
| --- | --- |
| CN(CC1(C)CCCO1)S(=O)(=O)c1ccc(Cl)c(S(N)(=O)=O)c1 (centres undefined) | 3.58% |
| OCc1ccccc1O | 9.81% |
| CN1C(=O)CC(c2ccccc2)C1=O (centres undefined) | 11.2% |
| CCNCCO | -2.77% |
| N#Cc1ccc(C(c2ccc(C#N)cc2)n2cncn2)cc1 | 0.944% |
| CC1=C(O)C(=O)OC1C (centres undefined) | -2.26% |

tested on: not listed separately; experiment: qHTS assay to identify small molecule agonists of the farnesoid-X-receptor (FXR) signaling pathway - cell viability counter screen (AID 743218); settings: FXR-bla HEK293T viability, CellTiter-Glo luminescence, 16 h; series mostly up to 62.6 µM; viability change, negative = cytotoxic: at the top concentration; note: nearly all actives have a fitted effect of over 45% in size
Outline: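 FXR-UAS-bla HEK 293T cells exposed to compounds for 16 h at 37C. Cytotoxicity read in the same wells by CellTiter-Glo luminescence after 30 min at room temperature, following the beta-lactamase FRET read.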

| SMILES | viability change, negative = cytotoxic |
| --- | --- |
| CN(CC1(C)CCCO1)S(=O)(=O)c1ccc(Cl)c(S(N)(=O)=O)c1 (centres undefined) | -1.9% |
| OCc1ccccc1O | -4.39% |
| CN1C(=O)CC(c2ccccc2)C1=O (centres undefined) | -2.38% |
| Cc1c(C(=O)NCCO)[n+](=O)c2ccccc2n1[O-] | -13.9% |
| O=S(=O)(O)C(F)(F)F | -10.3% |
| CCCCC1CCC(=O)O1 (centres undefined) | -0.0636% |
| CCOc1ccc(NC(N)=O)cc1 | 9.45% |
| NC/C=C/C(=O)O | -8.63% |
| CCCCCCCCCC#N | -15.7% |
| CCCCC(=O)O[C@]1(C(=O)CO)[C@H](C)C[C@H]2[C@@H]3CCC4=CC(=O)C=C[C@]4(C)[C@@]3(F)[C@@H](O)C[C@@]21C | -9.63% |
| CCCCc1ccc2nc(NC(=O)OC)[nH]c2c1 | 0.283% |
| O=C(O)c1ccccc1Nc1cc(Cl)ccc1C(=O)O | 5.3% [at 29.1 µM] |
| CCCCCOc1ccc(C2SC(=O)NC2=O)cc1OCC (centres undefined) | -3.57% |
| CC(C)CC(=O)OCc1ccccc1 | 7.49% |
| CC/C=C\CCOC(=O)C(C)C | -0.292% |
| CN(CCCN1c2ccccc2CCc2ccccc21)CC(=O)c1ccc(Cl)cc1 | -25.2% |
| CCNCCO | 0.348% |
| CCCCNc1ccc(C(=O)OCCN(CC)CC)cc1 | 5.7% |

| SMILES | viability change, negative = cytotoxic |
| --- | --- |
| CCOC(=O)NCCC[Si](OCC)(OCC)OCC | 3.27% |
| Cc1ccc([N+](=O)[O-])c(N)c1 | -2.51% |
| N#Cc1ccc(C(c2ccc(C#N)cc2)n2cncn2)cc1 | 28.3% |
| NC(=O)NS(=O)(=O)c1ccc(Cl)cc1 | -9.38% |
| CCCCCCCCOC(=O)CCCCCCCCC(=O)OCCCCCCCC | 4.34% |
| OCCN(CCO)c1ccccc1 | -2.56% |
| OCC(CBr)(CBr)CBr | -12.2% |
| CCCNC(C)C(=O)Nc1c(C)csc1C(=O)OC (centres undefined) | -0.558% |
| CC1=C(O)C(=O)OC1C (centres undefined) | 12.5% |
| O=C1CCCc2ccccc21 | 19.6% [at 81.1 µM] |
| COC(C)CCO (centres undefined) | 3.08% |
| CCCc1c2oc(C(=O)O)cc(=O)c2cc2c(=O)cc(C(=O)O)n(CC)c12 | 11.5% |
| CN1CCN(c2c(F)cc3c(=O)c(C(=O)O)cn(CCF)c3c2F)CC1 | -15.1% |
| CC(C)Nc1nc(N)nc(Cl)n1 | 5.19% |
| CC(=O)N[C@@H](CC(C)C)C(=O)O | 0.107% |
| CCCS(=O)c1ccc2nc(NC(=O)OC)[nH]c2c1 (centres undefined) | -19.6% |
| COc1cc(Cl)ccc1Cl | 25.9% [at 81.1 µM] |
| C1CCOC1 | 9.32% [at 81.1 µM] |
